Outcome and AC50 data for three molecules are collected here from PubChem BioAssay (EPA / NIEHS).

A structure can be active in one record and inactive in another. The source made the active and inactive calls. Rule for the calls: active = hit-call score of the fitted dose curve at least 0.9, where 1 is the maximum; inactive = score below 0.9.

A short description of one test: CCTE_Mundy_HCI_Cortical_Synap_Neur_Matur_NeuriteSpotCountPerNeuriteLength: CCTE's Synaptogenesis and Neurite Maturation Assay in rat cortical cells for Neurite Spot Count per Neurite Length, Mundy Lab (AID 2284210). Summed up: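 Rat primary cortical cultures, AraC added at DIV 5 to suppress glia; chemical exposure from DIV 7 to DIV 12. Fixed cells stained for MAP2 and synaptophysin plus Hoechst; synaptophysin puncta per neurite length quantified by high-content imaging, relative to DMSO.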
For the molecule `N[C@H]1C(O)O[C@H](CO)[C@H](O)[C@@H]1O` (some centres undefined), the molecule was classed as inactive.
As to `Nc1ncn([C@@H]2O[C@H](CO)[C@@H](O)[C@H]2O)c(=O)n1`, the result was inactive.
With `CC1(C)S[C@@H]2[C@H](NC(=O)COc3ccccc3)C(=O)N2[C@H]1C(=O)O`, the molecule was classed as inactive.

Another test can be described thus: CCTE_Mundy_HCI_Cortical_Synap_Neur_Matur_BPCount: CCTE's Synaptogenesis and Neurite Maturation Assay in rat cortical cells for Branch Point Count, Mundy Lab (AID 2284211). Summed up: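 Rat primary cortical cultures, AraC added DIV 5; chemicals dosed DIV 7 through DIV 12. Fixed cells stained for MAP2, synaptophysin and Hoechst; neurite branch points counted by automated high-content imaging, fitted relative to DMSO.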
`N[C@H]1C(O)O[C@H](CO)[C@H](O)[C@@H]1O` (some centres undefined): the result was inactive.
Take `Nc1ncn([C@@H]2O[C@H](CO)[C@@H](O)[C@H]2O)c(=O)n1`: the result was inactive.
Same read-out and setting: under `CC1(C)S[C@@H]2[C@H](NC(=O)COc3ccccc3)C(=O)N2[C@H]1C(=O)O` stands “inactive”.

The next test can be described thus: CCTE_Mundy_HCI_Cortical_NOG_NeuriteCount: CCTE's Neurite Outgrowth Assay in rat cortical cells for Neurite Count, Mundy Lab (AID 2284212).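 Note: cells fixed about two days after chemical exposure began.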 The gist of the method: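 Neurite number per cell from high-content imaging of betaIII-tubulin immunostaining, with Hoechst nuclear counterstain.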
`N[C@H]1C(O)O[C@H](CO)[C@H](O)[C@@H]1O` (some centres undefined): the molecule was classed as inactive.
`Nc1ncn([C@@H]2O[C@H](CO)[C@@H](O)[C@H]2O)c(=O)n1`: the call was inactive.
On the same count and under the same terms, next, `CC1(C)S[C@@H]2[C@H](NC(=O)COc3ccccc3)C(=O)N2[C@H]1C(=O)O`: “inactive”.

The next test is described as follows: CCTE_Mundy_HCI_Cortical_NOG_NeuriteLength: CCTE's Neurite Outgrowth Assay in rat cortical cells for Neurite Length, Mundy Lab (AID 2284213).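 For AC50: neurites imaged about 48 to 50 h after chemical exposure began.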 The gist of the method:
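Neurite length was read by high-content imaging of βIII-tubulin-labelled neurites in rat primary cortical cultures. Activity was fitted relative to DMSO.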
Turning to `N[C@H]1C(O)O[C@H](CO)[C@H](O)[C@@H]1O` (some centres undefined), the result was inactive.
Turning to `Nc1ncn([C@@H]2O[C@H](CO)[C@@H](O)[C@H]2O)c(=O)n1`, the AC50 was 7.87 µM (active) and the molecule was classed as inactive.
Take `CC1(C)S[C@@H]2[C@H](NC(=O)COc3ccccc3)C(=O)N2[C@H]1C(=O)O`: the result was inactive.

The next test in a line: CCTE_Mundy_HCI_Cortical_Synap_Neur_Matur_NeuriteLength: CCTE's Synaptogenesis and Neurite Maturation Assay in rat cortical cells for Neurite Length, Mundy Lab (AID 2284214). The gist of the method:
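Rat cortical neurons, AraC at DIV 5; compound + media change DIV 7, end DIV 12 (288.33 h). Fix, MAP2/synaptophysin/Hoechst immunostain, automated HCI of neurite length vs DMSO.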
Consider `N[C@H]1C(O)O[C@H](CO)[C@H](O)[C@@H]1O` (some centres undefined), for which the molecule was called inactive.
With `Nc1ncn([C@@H]2O[C@H](CO)[C@@H](O)[C@H]2O)c(=O)n1`, the result was inactive.
Still for that read-out and setting: under `CC1(C)S[C@@H]2[C@H](NC(=O)COc3ccccc3)C(=O)N2[C@H]1C(=O)O` stands “inactive”.

A further test in a line: CCTE_Mundy_HCI_Cortical_Synap_Neur_Matur_NeuriteSpotCountPerNeuron: CCTE's Synaptogenesis and Neurite Maturation Assay in rat cortical cells for Neurite Spot Count per Neuron Count, Mundy Lab (AID 2284215). Summed up: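 Synapse density is scored as synaptophysin spots along neurites per neuron in fixed rat cortical neurons, measured at DIV 12 after chemical dosing at DIV 7. DMSO is the negative control and activity baseline.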
As for `N[C@H]1C(O)O[C@H](CO)[C@H](O)[C@@H]1O` (some centres undefined), the call was inactive.
As to `Nc1ncn([C@@H]2O[C@H](CO)[C@@H](O)[C@H]2O)c(=O)n1`, the molecule was classed as inactive.
Take `CC1(C)S[C@@H]2[C@H](NC(=O)COc3ccccc3)C(=O)N2[C@H]1C(=O)O`: the result was inactive.

The term AC50 denotes the midpoint of the concentration-response curve, whichever way the signal moves.
